# Source: PubChem BioAssay (NCI)
# The panel holds about 83,000 compounds, 20% with a hit somewhere; the sample as a whole holds those more often.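 Single-dose data. Exposure time 48 hours. Values below 10 considered active.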 Unmarked numbers belong to inactive results. The source made the active and inactive calls.
# Legend:
# Test in all cases: NCI-60 one-dose screen, 48 h (100 = growth as untreated, 0 = no growth, -100 = all killed)
# Conditions in all cases: 10 µM unless noted
# [1] = test system: NCI-H23 lung
# [2] = test system: NCI-H322M lung
# [3] = test system: HOP-62 NSCLC
# [4] = test system: NCI-H460 lung
# [5] = test system: HOP-92 NSCLC
# [6] = test system: NCI-H522 lung
# [7] = test system: A549/ATCC NSCLC
# [8] = test system: 786-0 renal
# [9] = test system: COLO 205 colon
# [10] = test system: DU-145 prostate
# [11] = test system: K-562 leukemia
# [12] = test system: MALME-3M melanoma
# [13] = test system: MDA-MB-231 breast
# [14] = test system: RXF 393 renal
# [15] = test system: SF-268 CNS
# [16] = test system: SF-295 CNS
# [17] = test system: SF-539 CNS
# [18] = test system: UACC-257 melanoma
# [19] = test system: M14 melanoma
# [20] = test system: HCT-15 colon
Structure (SMILES),growth [1],growth [2],growth [3],growth [4],growth [5],growth [6],growth [7],growth [8],growth [9],growth [10],growth [11],growth [12],growth [13],growth [14],growth [15],growth [16],growth [17],growth [18],growth [19],growth [20]
O=C1/C(=C/c2ccc(O)cc2)COc2ccc(O)c(O)c21,35.9%,79%,51.5%,8.73% (active),52.7%,-47.7% (active),34.5%,25.4%,91.8%,17%,4.59% (active),-6.72% (active),20.2%,9.98% (active),24.5%,95.6%,-13.7% (active),63.2%,64.7%,-29.3% (active)
COc1cc(C2C3=C(COC3=O)N(CCO)c3cc4c(cc32)CCC4)cc(OC)c1O (stereo not given),45.1%,53.1%,41.2%,-22.7% (active),97.5%,-24.5% (active),18.1%,27%,13.6%,-25.8% (active),14.7%,54.7%,18%,-35.8% (active),43.6%,-2.29% (active),-22.6% (active),36.2%,1.16% (active),17.9%
CCOC(=O)CSc1c(-c2ccccc2)c2cc(Cl)ccc2[nH]c1=O,101%,94.9%,94.5%,101%,100%,91.2%,102%,97.1%,110%,103%,84.1%,114%,104%,103%,102%,69.6%,107%,120%,104%,91.7%
C1=CC2(C=C1)OC21CCC2(C=CC3(C2)OC3C2CCCCC2)CC1 (stereo not given),116%,105%,112%,103%,104%,106%,101%,100%,120%,112%,113%,108%,108%,119%,104%,106%,101%,108%,102%,101%
COc1ccc(CCN2CCC(CN(C)Cc3cnn(-c4ccccc4)c3)CC2)cc1,31.9%,46.4%,30%,3.48% (active),37.3%,43.7%,4.78% (active),25.6%,30.1%,28.6%,10.4%,18.4%,21.6%,35%,21%,47.5%,19.7%,19.1%,-19.2% (active),26.2%
CC1=C(C(=O)OCC2CCN(C(=O)OC(C)(C)C)CC2)[C@@H](c2cccc(C#N)c2)C2=C(CC(C)(C)CC2=O)N1,53.3%,57.1%,65.8%,8.58% (active),79.9%,29.6%,35.5%,41.5%,38.6%,38.5%,25.5%,48.5%,61.1%,71%,50.5%,27.5%,41.7%,61.4%,35.7%,19.5%
Cn1c(=O)n(C)c2cc(CNCCNc3ccnc4cc(Cl)ccc34)ccc21,95.3%,95.4%,78.1%,2.02% (active),55.9%,94.9%,70.3%,1.49% (active),55.1%,74.8%,5.18% (active),43.6%,62.5%,52.1%,97.9%,-69.4% (active),58.9%,-61.8% (active),-52.8% (active),9.62% (active)
CCCCOCc1cc(CN2CCN(C)CC2)c(O)c2ncccc12,60%,53.9%,32.9%,21.9%,57.9%,24.9%,35.9%,38.1%,85.4%,63.9%,50.7%,93.4%,47.1%,69%,47.9%,58.5%,53.3%,51.4%,41.2%,25.6%
COc1ccc(-c2nc(N3CCN(C(=O)C4CCCCC4)CC3)c3c4c(sc3n2)CCCC4)cc1,44%,43.1%,-84.5% (active),-32.8% (active),44.8%,-23.9% (active),-36.3% (active),-78.4% (active),-38.5% (active),-21.9% (active),0.112% (active),-56.2% (active),36.9%,-59.3% (active),20.3%,-82% (active),-1.73% (active),63.5%,29.9%,49.2%
COCCN(C(=O)Cc1cccs1)C(C(=O)NCc1ccc(OC)cc1)c1ccc(C(C)C)cc1 (stereo not given),86.4%,92.2%,97.8%,78.2%,-3.71% (active),80.7%,87.2%,95%,104%,63.5%,77%,72.2%,71.4%,88.5%,57.8%,84.3%,93.3%,122%,106%,95.7%
N#C/C(=C1\SC(=O)CN1c1ccccc1)c1nc2ccccc2s1,75.8%,102%,94.4%,97.1%,102%,80.5%,97%,102%,103%,99.7%,82.8%,99.3%,85.5%,105%,103%,84.2%,97.6%,97%,91.2%,95.8%
CCOC(=O)c1sc(-c2ccc(OS(=O)(=O)c3cccs3)c(C=O)c2)nc1C,11.4%,47.3%,22.5%,3.56% (active),11.9%,-2.27% (active),32.5%,5.71% (active),79.6%,8.94% (active),4.3% (active),-5.26% (active),-16.8% (active),19%,9.2% (active),-8.21% (active),-26.2% (active),32.1%,-17.6% (active),1.42% (active)
COc1c(B(O)O)cccc1-c1nc2ccc3[nH]ncc3c2c2c1C1CCC2C1 (stereo not given),85.1%,84.2%,65.7%,51%,108%,59.5%,26.6%,52.6%,50.4%,72.3%,55.6%,136%,71.2%,28.5%,67.4%,86%,28%,101%,84%,49.6%
O=C(Nc1ccsc1C(=O)NC1CCCCC1)c1ccc(F)cc1,100%,116%,103%,98.3%,71.1%,108%,103%,101%,104%,119%,88.5%,99.9%,87.2%,95.6%,104%,110%,101%,114%,101%,95.6%
Cc1ccc(F)cc1NC(=O)c1cc(Cl)ccc1Nc1ccccc1,60.1%,62.4%,83.9%,40.2%,75.9%,47.7%,42.3%,68.1%,16%,69.6%,22.3%,83%,69.7%,68.3%,55%,13.7%,62.5%,65.7%,45.1%,38.4%
O=c1c(-c2nc3ccccc3[nH]2)cc2ccccc2n1Cc1cn(Cc2ccc(N3CCOCC3)cc2)nn1,76.5%,68.8%,16.3%,55.3%,75.9%,28%,74.8%,57.1%,83.7%,36.9%,100%,64.2%,71.5%,35.7%,22.6%,95.4%,52.6%,78.7%,80.1%,78.6%
C=CCN1C(=O)/C(=c2\sc3n(c2=O)NC2C(N=3)N(CC)C(=O)N2CC)c2ccccc21 (stereo not given),43.7%,57%,62.7%,15%,108%,25.9%,42.5%,57.5%,11.1%,26%,11.3%,67.6%,38.4%,13.7%,59.7%,37.3%,-5.16% (active),82.4%,16.5%,25%
COC(=O)/C(CCC=C(C)C)=C1\[C@@H](OC(C)=O)C[C@@]2(C)[C@H]1C[C@@H](O)[C@H]1[C@@]3(C)CC[C@H](NCc4ccccc4)[C@@H](C)[C@@H]3CC[C@@]12C,81.4%,91.5%,84%,45.1%,48.8%,80%,59%,55.4%,50%,74.8%,11%,68%,63.6%,49.6%,64.1%,85.7%,70%,75.4%,49.8%,31%
CC/C(=C(\CC)c1ccc(OCC[N+](C)(C)C)cc1)c1ccc(OC)cc1,56.7%,99.3%,62.4%,40.1%,45.3%,32.7%,53%,91.1%,6.92% (active),94.9%,30.4%,68.3%,71.9%,29%,61.2%,76.2%,59.9%,39%,58.1%,97.6%
CCCCCCc1cc2cc(-c3csc(/C=C/c4ccccc4)n3)c(=O)oc2cc1O,54.5%,63.9%,34.9%,17.7%,-3.21% (active),-30.7% (active),28.7%,30.1%,-93.5% (active),53.3%,-25.8% (active),-79.9% (active),-8.21% (active),-9.75% (active),17%,-55% (active),-77.3% (active),-78.3% (active),-58.3% (active),18.9%
CN1C(=O)N(C)C2Nn3c(s/c(=C\c4ccc(Cl)cc4Cl)c3=O)=NC21 (stereo not given),61.8%,78.7%,73.2%,30.8%,89.5%,55.3%,51.4%,68.5%,22%,30.3%,19.5%,72.5%,55.9%,39.7%,61.1%,32.4%,36%,84.5%,21%,43.8%
COc1cccc2cc(N(C)c3nc(C)nc4ccsc34)ccc12,22.3%,49.8%,17.1%,1.59% (active),8.89% (active),-15.2% (active),7.7% (active),20.5%,-56.9% (active),-4.03% (active),5.29% (active),52.5%,28.9%,40%,21.7%,3.17% (active),-15.5% (active),37.7%,9.85% (active),0.625% (active)
O=C(Nc1ccc(Cl)cc1)N1CCN(c2ccc3nncn3n2)CC1,77.2%,29.8%,-11.4% (active),-27.3% (active),-21.8% (active),-45.1% (active),-12% (active),-85.9% (active),-81.2% (active),36%,-61.1% (active),-86.8% (active),-55.5% (active),-81.2% (active),-48.1% (active),-87.2% (active),-86.7% (active),-68.9% (active),-87.1% (active),0.448% (active)
COc1nccc2cc3c(=O)n4c(cc5ccccc54)c(=O)n3c12,89.8%,86.3%,82.3%,103%,118%,93.7%,104%,102%,102%,111%,91.9%,85.7%,90.3%,112%,101%,106%,104%,114%,97.2%,91.4%
CCOC(=O)c1cc2c(n1Cc1cc(OC)cc(OC)c1)-c1oncc1CCC2,23.7%,28%,50.4%,6.91% (active),57.5%,-19.1% (active),26.6%,41.9%,-54.8% (active),15.6%,7.66% (active),8.25% (active),15.5%,18.6%,33.5%,-16.6% (active),2.3% (active),52.9%,25.3%,24.2%
O=c1oc2ccc(I)cc2c(=O)n1-c1ccc(Cl)cc1F,-9.99% (active),5.32% (active),-3.85% (active),3.56% (active),-6.61% (active),-17.1% (active),6.01% (active),8.94% (active),52.1%,19.5%,4.68% (active),-21.2% (active),-12.6% (active),4.98% (active),12%,-48.1% (active),7.99% (active),-15.1% (active),9.12% (active),2.13% (active)
